For experiment [1], the target named is Guanine nucleotide-binding protein G(i) subunit alpha-1 (Homo sapiens) (UniProt P63096). The experiment is described as follows: qHTS Assay for Inhibitors of RGS12 GoLoco Motif Activity (Green Fluorophore) (AID 879).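 Note: 0% = labeled peptide with Gαi1 and full inhibition = labeled peptide alone without protein; negative values mean loss of peptide binding seen as reduced polarization.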 The gist of the method:
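Fluorescence polarization assay: 50 nM Gαi1 with 10 nM FITC-labeled RGS12 GoLoco peptide in 10 mM Tris pH 7.5, 150 mM NaCl, 0.1 mM GDP, 0.05% NP40, 10 min at room temperature with compound.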
(In qHTS, concentration-response curves come from the screen itself.)

Experiment [2] is described as follows: qHTS Assay for Identification of Small Molecule Agonists for Thrombopoietin (TPO) Signaling Pathway (AID 917). Note: % is set by controls: 0 for no effect and ±100 for the full control effect. The gist of the method: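 Murine Ba/F3 cells expressing human TPO receptor and GPIIb-promoter luciferase, IL-3-starved overnight, given compound plus TPO at 26 pM (EC50). After 24 h at 37 C, 5% CO2, luminescence read.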
For experiment [3], the target named is Muscarinic acetylcholine receptor M1 (Rattus norvegicus) (UniProt P08482). As to the kind of experiment: qHTS Assay for Antagonists of Acetylcholine Muscarinic M1 Receptor: Kinetic Measurement of Intracellular Calcium Response (AID 943).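 Note: Fluo-4 calcium signal as peak divided by basal fluorescence over 4 min; series mostly up to about 35 µM; nearly all actives have a fitted effect of over 75% in size.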 An outline of the steps:
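Rat M1-CHO cells, 2000/well, overnight → Fluo-4 no-wash dye with probenecid, 1 h 37C → compound 10 min, room temp → basal read 6 s → carbachol EC80 (100 nM) → 4 min kinetic read; peak/basal.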

Experiment [4] has the same target. As to the kind of experiment: qHTS Assay for Antagonists of Acetylcholine Muscarinic M1 Receptor: Measurement of IP-One Response (AID 944). Note: nearly all actives have a fitted effect of over 75% in size. Note: potency is the fitted concentration of half-maximal effect. An outline of the steps:
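M1-CHO (rat), 2000 cells/well, overnight recovery; cpd 10 min; carbachol EC80 (200 nM), 30 min, HEPES buffer + 50 mM LiCl pH 7.4; IP-One HTRF, Ex 337, Em 620/665 nm.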

Experiment [5] has as its target Pyruvate kinase (Leishmania mexicana) (UniProt Q27686). As to the kind of experiment: qHTS Validation Assay for Inhibitors of Leishmania Mexicana Pyruvate Kinase (AID 945).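 Note: 0% = DMSO only neutral control wells.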 An outline of the steps:
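LmPYK E451W 0.2 nM; 0.5 mM PEP, 0.1 mM ADP, 7 mM MgCl2, 50 mM KCl, imidazole pH 7.2, 0.01% Tween 20, 0.05% BSA; 1 h RT; PKLight luminescence; DMSO-normalized.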

The target in experiment [6] is Pyruvate kinase PKM (Homo sapiens) (UniProt P14618). The experiment is described as follows: qHTS Assay for Activators of Human Muscle Pyruvate Kinase (AID 954; active = well fitted curve in the direction sought with a large enough effect, not every such curve was filed as active;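 note: 0% = uninhibited enzyme and -100% = no enzyme or full thiadiazolimine inhibition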). An outline of the steps:
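Luminescence from a luciferase ATP-detection/stop reagent reported PKM2 activity. Reactions contained 0.1 nM purified human enzyme, 0.5 mM PEP, 0.1 mM ADP and 7 mM MgCl2 at pH 7.2, run 1 h at RT.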

Experiment [7] in a line: Cellular Toxicity (caspase-3) Renal Proximal Tubule (AID 667).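 Note: cells exposed to compound for 16 hours at 37 °C before detection; 0% = DMSO basal and 100% = 10 µM staurosporine.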 The gist of the method:
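Freshly isolated primary rat kidney proximal tubule cells, 1000/well, treated 16 hr at 37 °C, then Caspase-Glo 3/7 luminescence after 1 hr. Normalized to DMSO and 10 uM staurosporine; AC50 from Hill fit.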

Experiment [8] has as its target Cytochrome P450 3A4 (Homo sapiens) (UniProt P08684). As to the kind of experiment: qHTS Assay for Inhibitors and Substrates of Cytochrome P450 3A4 (AID 884). Note: series mostly up to about 57 µM; % is set by controls: 0 for no effect and ±100 for the full control effect; nearly all actives have a fitted effect of over 50% in size. The gist of the method: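 20 nM human CYP3A4 with 25 uM Luciferin-PPXE (at KM) in 200 mM KPO4, preincubated 10 min with compound; NADPH regeneration started a 60 min RT reaction. Luciferin detected by luminescence, normalized to 57 uM ketoconazole as full inhibition.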

The target of experiment [9] is Cytochrome P450 2C19 (Homo sapiens) (UniProt P33261). The experiment is described as follows: qHTS Assay for Inhibitors and Substrates of Cytochrome P450 2C19 (AID 899). Note: nearly all actives have a fitted effect of over 60% in size. Note: potency is the fitted concentration of half-maximal effect. An outline of the steps:
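Reactions contain 5nM enzyme, 10uM Luciferin-H EGE (KM) and 50mM KPO4; compound preincubates 10 min at 37C, NADPH regeneration starts turnover for 60 min. Luminescence after detection reagent gives activity.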

A short description of experiment [10]: Confirmation and Secondary Assay for Modulators of Hemoglobin Beta Chain Splicing at IVS2 654 locus (AID 910).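 Note: HeLa cells stably carrying EGFP split by mutant beta-globin IVS2-654 intron; per-well total GFP intensity by laser scanning cytometry after 2-day treatment; % of control where 0% means no effect.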 An outline of the steps: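 Readout: per-well total peak green fluorescence (488 nm ex, 500–520 nm em) from objects 5–250 µm, reflecting correct splicing of an EGFP-654 reporter. Compounds were applied for 2 days at 37 °C to overnight-plated HeLa EGFP-654 cells; controls were DMSO and 500 nM IVS2-654 PNA.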

A short description of experiment [11]: Cell Viability - LYMP2-001 (AID 921).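 Note: series mostly up to about 92 µM; 0% = DMSO only and full inhibition = tetraoctylammonium bromide control wells; nearly all actives have a fitted effect of over 70% in size.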 An outline of the steps: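 Human lymphoblastoid LYMP2-001 cells, 2500 per well, in complete medium, treated 24 h at 37 C. Viability from cellular ATP by CellTiter-Glo luminescence; AC50 from Hill-equation fits of qHTS concentration-response.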
Experiment [12] is described as follows: Confirmation and Secondary Assay for Modulators of Hemoglobin Beta Chain Splicing at IVS2 705 locus (AID 930).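 Note: HeLa cells stably expressing the EGFP-705 splicing reporter; series mostly up to about 46 µM; % of control where 0% means no effect.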 The gist of the method:
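HeLa cells stably carrying EGFP interrupted by mutant beta-globin IVS2-705 intron (CMV-driven) were seeded at 500 cells/well, treated next day with compound for 2 days at 37C; corrected splicing restores EGFP, read as total peak GFP intensity per well.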

A short description of experiment [13]: MultiTox-Fluor Cytotoxicity Assay - LYMP1-001 - Dead Cells (AID 946).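 Note: 0% = DMSO and 100% = tetraoctylammonium bromide.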 The gist of the method:
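AC50 from Hill fit of concentration-response; data normalized to DMSO (basal) and 15 uM tetraoctylammonium bromide (100%). LYMP1-001 lymphoblastoid cells, 2500/well, 16 hr compound at 37 C; dead-cell protease fluorescence, Ex/Em 485/520.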

Experiment [14] is described as follows: MultiTox-Fluor Cytotoxicity Assay - LYMP1-001 - Live Cells (AID 947).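 Note: 0% = DMSO only and full inhibition = tetraoctylammonium bromide control.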
Experiment [15] can be described thus: Cellular Toxicity (caspase-3) NIH 3T3 (AID 666).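 Note: caspase signal read after 16 h compound exposure; 0% = DMSO basal and 100% = 100 µM tamoxifen stimulation.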 The gist of the method:
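Luminescence from aminoluciferin released by caspase-3/7 cleavage of a peptide substrate served as read-out. Mouse fibroblast NIH 3T3 cells were exposed to compounds over a concentration range for 16 hours, and AC50 values came from standard Hill modelling.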

The target of experiment [16] is Cytochrome P450 3A4 (Homo sapiens) (UniProt P08684). The experiment is described as follows: qHTS Assay for Activators of Cytochrome P450 3A4 (AID 885). Note: nearly all actives have a fitted effect of over 65% in size. The gist of the method:
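20nM CYP3A4 + 25uM Luciferin-PPXE (=KM), 200mM KPO4; cpd 10 min RT; NADPH regen, 60 min RT; stop w/ detection buffer, 20 min; luminescence. Normalized to 57 uM ketoconazole.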

Experiment [17] addresses Cytochrome P450 2C9 (Homo sapiens) (UniProt P11712). As to the kind of experiment: qHTS Assay for Inhibitors and Substrates of Cytochrome P450 2C9 (AID 883). Note: % is set by controls: 0 for no effect and ±100 for the full control effect; nearly all actives have a fitted effect of over 60% in size. The gist of the method:
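Turnover of Luciferin-H (100uM, KM) by 10nM human CYP2C9 was measured over 60 min at 37C with NADPH regeneration; inhibitors and some substrates reduce luminescence. Data normalized to sulphaphenazole 57uM.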

A short description of experiment [18]: qHTS Assay for Identification of Small Molecule Antagonists for NFkB Signaling Pathway (AID 895; active = well fitted inhibition curve with a large enough effect in the signal ratio, with a control signal flat, not every such curve was filed as active; the % refers to the signal ratio; note: % is set by controls: 0 for no effect and ±100 for the full control effect). The gist of the method:
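Beta-lactamase reporter read-out (460 and 530 nm emission ratio, 405 nm excitation, 2 hrs substrate loading RT) after 5 hr stimulation with 10 pM TNF alpha in compound-treated NFkB-bla ME-180 cells in low-serum medium.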

A short description of experiment [19]: qHTS Assay for Identification of Small Molecule Agonists for Hypoxia Response Element Signaling Pathway (AID 914; active = well fitted activation curve with a large enough effect in the signal ratio, with a control signal flat, not every such curve was filed as active; the % refers to the signal ratio; note: % of control where 0% means no effect). Conditions: ME-180 HRE-bla reporter, beta-lactamase ratio, CoCl2, 17 h; stronger effect = higher value. An outline of the steps: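 ME-180 cells carrying an HRE-driven beta-lactamase reporter were treated with compounds in a titration series plus an EC50 level of CoCl2 for 17 h at 37 degrees Celsius; CCF4 readout as the 460nm/530nm ratio gave AC50 values.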

Unmarked numbers belong to inactive results. Records with an inconclusive call do not appear. The source made the active and inactive calls. Unless noted, calls come from the whole dose curve; as a rule, active = well fitted curve in the direction sought with a large enough effect; inconclusive = small, poorly fitted or top-dose-only effect, or another doubt; inactive = no such curve, though single readings can be large; an effect the other way counts as inactive or inconclusive.

Cytochrome P450 3A4 (Homo sapiens), sequence (P08684 whole entry, looked up): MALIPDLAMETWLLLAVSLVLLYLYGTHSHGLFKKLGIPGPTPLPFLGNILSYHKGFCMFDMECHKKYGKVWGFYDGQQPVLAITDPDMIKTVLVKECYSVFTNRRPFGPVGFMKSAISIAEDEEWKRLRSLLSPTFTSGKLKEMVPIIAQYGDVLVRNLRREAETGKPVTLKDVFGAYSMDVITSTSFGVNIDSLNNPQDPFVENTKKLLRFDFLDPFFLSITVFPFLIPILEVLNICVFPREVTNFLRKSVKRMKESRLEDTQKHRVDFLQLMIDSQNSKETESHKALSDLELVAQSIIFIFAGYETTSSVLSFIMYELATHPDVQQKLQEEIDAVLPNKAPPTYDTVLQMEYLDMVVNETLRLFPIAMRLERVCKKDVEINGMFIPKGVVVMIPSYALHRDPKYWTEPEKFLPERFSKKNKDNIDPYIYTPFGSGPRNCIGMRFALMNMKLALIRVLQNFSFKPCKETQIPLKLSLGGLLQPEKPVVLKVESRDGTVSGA
Pyruvate kinase PKM (Homo sapiens), sequence (P14618 whole entry, looked up): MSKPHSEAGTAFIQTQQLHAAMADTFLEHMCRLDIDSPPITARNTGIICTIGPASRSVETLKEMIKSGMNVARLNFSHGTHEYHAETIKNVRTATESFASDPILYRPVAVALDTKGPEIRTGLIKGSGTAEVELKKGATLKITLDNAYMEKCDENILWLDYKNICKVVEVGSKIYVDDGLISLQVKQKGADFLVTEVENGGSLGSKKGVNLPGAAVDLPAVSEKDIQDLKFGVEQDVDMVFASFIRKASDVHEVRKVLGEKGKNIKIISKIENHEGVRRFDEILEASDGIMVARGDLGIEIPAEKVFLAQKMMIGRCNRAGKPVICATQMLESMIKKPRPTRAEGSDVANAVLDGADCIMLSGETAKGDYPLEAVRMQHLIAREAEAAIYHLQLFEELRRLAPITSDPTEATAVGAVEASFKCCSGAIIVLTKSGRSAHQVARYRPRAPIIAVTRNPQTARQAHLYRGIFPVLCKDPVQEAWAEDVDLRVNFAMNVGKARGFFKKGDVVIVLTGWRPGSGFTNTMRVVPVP
Muscarinic acetylcholine receptor M1 (Rattus norvegicus), sequence (P08482 whole entry, looked up): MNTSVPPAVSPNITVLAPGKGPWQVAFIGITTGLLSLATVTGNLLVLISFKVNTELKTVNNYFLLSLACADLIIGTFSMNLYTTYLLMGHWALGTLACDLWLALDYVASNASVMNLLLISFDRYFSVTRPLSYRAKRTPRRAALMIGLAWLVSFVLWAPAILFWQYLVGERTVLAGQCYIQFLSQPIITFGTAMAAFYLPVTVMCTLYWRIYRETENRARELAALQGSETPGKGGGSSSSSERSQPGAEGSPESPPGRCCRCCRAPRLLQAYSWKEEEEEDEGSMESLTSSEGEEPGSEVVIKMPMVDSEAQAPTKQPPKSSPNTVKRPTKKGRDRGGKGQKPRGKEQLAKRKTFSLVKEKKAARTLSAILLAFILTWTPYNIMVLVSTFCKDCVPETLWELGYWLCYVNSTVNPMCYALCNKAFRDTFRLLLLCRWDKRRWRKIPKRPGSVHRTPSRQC
Pyruvate kinase (Leishmania mexicana), sequence (Q27686 2-499 E452W): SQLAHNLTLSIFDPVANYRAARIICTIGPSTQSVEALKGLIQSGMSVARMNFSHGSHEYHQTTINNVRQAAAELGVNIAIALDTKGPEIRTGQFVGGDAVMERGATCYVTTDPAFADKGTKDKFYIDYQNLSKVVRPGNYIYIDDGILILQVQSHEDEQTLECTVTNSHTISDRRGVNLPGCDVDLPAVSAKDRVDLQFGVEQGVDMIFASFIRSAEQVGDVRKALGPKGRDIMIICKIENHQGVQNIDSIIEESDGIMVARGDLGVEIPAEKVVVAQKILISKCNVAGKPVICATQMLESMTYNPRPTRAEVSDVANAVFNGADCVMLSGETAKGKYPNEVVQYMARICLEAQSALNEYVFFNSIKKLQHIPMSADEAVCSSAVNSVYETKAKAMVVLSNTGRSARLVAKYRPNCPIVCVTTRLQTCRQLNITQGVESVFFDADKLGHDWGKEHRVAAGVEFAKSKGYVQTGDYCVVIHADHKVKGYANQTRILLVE
Guanine nucleotide-binding protein G(i) subunit alpha-1 (Homo sapiens), sequence (P63096 whole entry, looked up): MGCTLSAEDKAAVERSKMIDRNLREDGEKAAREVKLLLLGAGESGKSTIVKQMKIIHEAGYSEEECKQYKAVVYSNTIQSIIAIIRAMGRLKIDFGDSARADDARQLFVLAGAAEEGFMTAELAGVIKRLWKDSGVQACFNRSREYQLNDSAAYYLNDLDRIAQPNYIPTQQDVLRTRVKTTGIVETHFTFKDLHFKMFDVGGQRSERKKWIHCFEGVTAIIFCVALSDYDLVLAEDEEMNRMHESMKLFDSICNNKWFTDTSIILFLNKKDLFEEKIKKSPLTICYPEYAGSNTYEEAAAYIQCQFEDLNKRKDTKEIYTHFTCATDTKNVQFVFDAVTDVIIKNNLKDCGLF
Cytochrome P450 2C19 (Homo sapiens), sequence (P33261 whole entry, looked up): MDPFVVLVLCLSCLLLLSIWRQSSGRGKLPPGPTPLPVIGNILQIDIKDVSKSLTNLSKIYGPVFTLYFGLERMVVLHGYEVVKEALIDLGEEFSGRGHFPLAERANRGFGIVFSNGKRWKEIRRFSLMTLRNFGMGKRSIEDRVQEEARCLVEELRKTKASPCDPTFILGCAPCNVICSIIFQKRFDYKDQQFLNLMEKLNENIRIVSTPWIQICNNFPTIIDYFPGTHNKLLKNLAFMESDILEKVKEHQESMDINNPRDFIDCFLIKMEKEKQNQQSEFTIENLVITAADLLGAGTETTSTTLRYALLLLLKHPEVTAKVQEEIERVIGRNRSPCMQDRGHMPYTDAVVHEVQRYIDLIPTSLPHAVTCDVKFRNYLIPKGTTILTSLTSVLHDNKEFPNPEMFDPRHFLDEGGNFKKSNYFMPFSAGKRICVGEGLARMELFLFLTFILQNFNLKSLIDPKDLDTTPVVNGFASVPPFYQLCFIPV
Cytochrome P450 2C9 (Homo sapiens), sequence (P11712 whole entry, looked up): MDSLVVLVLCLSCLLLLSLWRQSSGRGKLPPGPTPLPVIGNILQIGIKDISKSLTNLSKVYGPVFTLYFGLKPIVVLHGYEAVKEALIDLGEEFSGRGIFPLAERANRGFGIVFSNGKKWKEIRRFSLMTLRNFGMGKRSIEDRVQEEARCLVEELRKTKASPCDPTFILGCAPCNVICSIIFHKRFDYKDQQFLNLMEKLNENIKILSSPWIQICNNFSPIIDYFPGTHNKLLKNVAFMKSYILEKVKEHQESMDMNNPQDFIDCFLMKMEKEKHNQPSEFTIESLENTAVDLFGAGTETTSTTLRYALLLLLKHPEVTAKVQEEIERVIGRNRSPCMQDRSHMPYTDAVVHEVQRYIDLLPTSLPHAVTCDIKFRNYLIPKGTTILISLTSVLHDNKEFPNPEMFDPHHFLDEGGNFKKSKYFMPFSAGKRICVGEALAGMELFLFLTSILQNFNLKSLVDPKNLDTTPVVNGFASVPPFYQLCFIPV

With `CCCCC/C=C\C/C=C\C/C=C\C/C=C\CCCC(=O)NCC(=O)O`, the molecule was called inactive in experiment [1], in experiment [2], in [3], in [5] and in experiment [6]. Also, in experiment [4], the Potency entry is “inactive”.

`NCCc1ccc(O)cc1`: the call in experiment [7], in experiment [1], in experiment [10], in experiment [2], in [11] and in experiment [12] was inactive. The molecule was classed as inactive in experiment [5], in experiment [13], in [14] and in experiment [6]. Besides, the Potency entry in [8], in experiment [9] and in experiment [4] was “inactive” each time.

On to `C[C@]12CCC(=O)C=C1CC[C@@H]1[C@@H]2CC[C@]2(C)C(=O)CC[C@@H]12`, for which the call in [15], in [7], in experiment [1], in experiment [2], in experiment [11] and in [3] was inactive. Further, the outcome in [5], in experiment [13], in experiment [14] and in [6] was inactive. Further, the Potency entry in [8] and in experiment [4] was “inactive” throughout.

As for `CCOC(=O)CC(SP(=S)(OC)OC)C(=O)OCC` (centres undefined), the molecule was called inactive in experiment [15], in [7], in experiment [16], in experiment [11], in experiment [13] and in experiment [14].

For the molecule `COP(=S)(OC)Oc1ccc(SC)c(C)c1`, the call in experiment [15], in experiment [7], in experiment [10], in experiment [11], in experiment [12] and in experiment [13] was inactive. The molecule was classed as inactive in experiment [14].

In the case of `Clc1ccc(C(c2ccc(Cl)cc2)C(Cl)(Cl)Cl)cc1`, the result in experiment [15], in experiment [7], in experiment [10], in [11], in [12] and in experiment [13] was inactive. The outcome in experiment [14] was inactive. The Potency entry in [8] is “inactive”.

Regarding `CC(C)NC(C)C`, the molecule was called inactive in experiment [15], in [7], in experiment [11], in [13] and in experiment [14]. Also, the Potency entry in experiment [8] was “inactive”.

In the case of `CCC(C)(C)c1ccc(O)cc1`, the result in [15], in [7], in experiment [11], in experiment [13] and in experiment [14] was inactive. In [8], the Potency entry was “inactive”.

Turning to `C[C@]12CCC(=O)C=C1CC[C@@H]1[C@@H]2CC[C@@]2(C)[C@H]1CC[C@]2(C)O`, the call in experiment [15], in experiment [7], in experiment [11] and in experiment [14] was inactive. Further, the Potency result in experiment [8] is “inactive”.

As to `Oc1ccc(Cl)cc1`, the call in [15], in experiment [7], in experiment [10], in experiment [11], in experiment [12] and in [13] was inactive. Besides, the call in experiment [14] was inactive. In experiment [8], the Potency entry is “inactive”.

For `O=c1[nH]oc2c1CCNC2`, the result in [1], in experiment [17], in experiment [10], in [2], in experiment [12] and in experiment [3] was inactive. Moreover, the result in experiment [5] and in [6] was inactive. For the same molecule, the Potency entry in [8], in [18] and in [4] was “inactive” each time.

With `COc1cc(-c2ccc(=O)[nH]n2)ccc1OC(F)F`, in [17], the molecule was classed as inactive.

For `Cn1c(=O)c2[nH]cnc2n(C)c1=O`, the Potency entry in experiment [9] was “inactive”.

As to `Cc1ncsc1CCCl`, the Potency in experiment [9] is 7.94 µM (active).

For the molecule `CCC1(CC)C(=O)C=CNC1=O`, the activation in experiment [19] was -12.7%.

Take `COc1c2c(cc3c1OCO3)CCN(C)C2`: in experiment [19], the activation is -5.25%.

Turning to `CC(=O)N1CCN(c2ccc(OC[C@H]3CO[C@](Cn4ccnc4)(c4ccc(Cl)cc4Cl)O3)cc2)CC1`, in experiment [4], the Potency is 8.91 µM (active).

Source of the values: PubChem BioAssay (NCATS).
